NPC1 prom act: qHTS Assay for NPC1 Promoter Activators. Huh7 NPC1 promoter luciferase reporter, 24 h. 320,000 tested, 2.4% active. AID 485313, 2010. Potency, µM (top dose mostly 9.22 µM), actives largely listed as activators; note: nearly all actives have a fitted effect of over 60% in size
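Stable NPC1-promoter luciferase Huh7 line; cpd (DMSO) 24 h, 37 °C, 5% CO2; Amplite luciferase reagent 10 min RT; luminescence readout. qHTS format.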
Rab9 prom act: qHTS Assay for Rab9 Promoter Activators. AID 485297, 2010. 320,000 tested, 2.8% active. Huh7 Rab9 promoter-luciferase reporter, luminescence, 24 h. Potency, µM (top dose mostly 9.22 µM), hits mostly activators; note: nearly all actives have a fitted effect of over 60% in size
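Measured in stably transfected Huh7 cells bearing a Rab9 promoter–luciferase construct: 24 h compound treatment at 37 °C, followed by luminescence detection.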
ELG1 genotoxic: qHTS screen for small molecules that induce genotoxicity in human embryonic kidney (HEK293T) cells expressing luciferase-tagged ELG1; HEK293T ELG1-luciferase reporter, luminescence, 16 h; Potency, µM (doses to about 46 µM), actives largely listed as activators; 330,000 tested, 1.3% active; note: nearly all actives have a fitted effect of over 60% in size
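HEK293T cells expressing luciferase-tagged ELG1 were exposed to compound or DMSO vehicle for 16 hr at 37 °C and 5% CO2. Luciferase activity was then measured with ONE-Glo after 30 min at room temperature.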
FLuc modulator: qHTS profiling assay for firefly luciferase inhibitor/activator using purifed enzyme and Km concentrations of substrates (counterscreen for miR-21 project); Luciferin 4-monooxygenase (Photinus pyralis), P08659; purified FLuc, Km substrates, luminescence inhibition; Potency, µM (top dose mostly 57.5 µM), most hits filed as inhibitors; 360,000 tested, 6.9% active; AID 588342, 2011; note: nearly all actives have a fitted effect of over 55% in size
Target sequence (P08659 whole entry, looked up): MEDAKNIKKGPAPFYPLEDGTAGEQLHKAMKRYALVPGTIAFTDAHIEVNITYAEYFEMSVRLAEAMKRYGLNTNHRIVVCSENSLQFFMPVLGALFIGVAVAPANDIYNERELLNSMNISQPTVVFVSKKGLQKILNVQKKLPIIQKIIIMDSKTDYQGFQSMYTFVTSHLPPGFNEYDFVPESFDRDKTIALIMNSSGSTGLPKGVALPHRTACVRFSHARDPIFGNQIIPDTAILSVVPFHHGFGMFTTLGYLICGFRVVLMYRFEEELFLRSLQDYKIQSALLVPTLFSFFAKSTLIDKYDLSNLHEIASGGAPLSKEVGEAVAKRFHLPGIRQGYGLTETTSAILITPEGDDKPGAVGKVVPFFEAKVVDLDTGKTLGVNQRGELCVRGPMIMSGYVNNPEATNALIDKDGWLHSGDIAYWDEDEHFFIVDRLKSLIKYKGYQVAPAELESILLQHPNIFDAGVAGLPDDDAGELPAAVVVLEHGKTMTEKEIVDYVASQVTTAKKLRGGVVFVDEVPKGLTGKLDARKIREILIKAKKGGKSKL
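Biochemical qHTS of compounds, final roughly 60 µM downward over six points, against 10 nM purified firefly luciferase using Km concentrations of substrates (10 uM D-luciferin, 10 uM ATP) in Tris acetate pH 7.5 buffer; luminescence output.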
SMN2 splice up: qHTS Assay for Enhancers of SMN2 Splice Variant Expression | 210,000 tested, 2.8% active | HEK293 SMN2-luciferase splicing reporter, luminescence, 30-36 h | Potency, µM (top dose mostly 46.1 µM), usual class: activators | AID 1458, 2008; note: nearly all actives have a fitted effect of over 55% in size
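HEK293 cells carry an SMN2 […]–luciferase reporter in which exon 7 inclusion puts luciferase in frame. Cells were plated 10-12 h before compound addition, then incubated 30-36 h at 37C. ONE-Glo luminescence was read; sodium butyrate at 4.5 mM final served as control.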
A number is an active result; n = inactive; u = inconclusive; x = no result given; [ ] = remark or other dose. This is a sample that favours compounds with a hit; in the whole collection about 7.4% have one here. Calls come from the whole dose curve; as a rule, active = well fitted curve in the direction sought with a large enough effect; inconclusive = small, poorly fitted or top-dose-only effect, or another doubt; inactive = no such curve, though single readings can be large; an effect the other way counts as inactive or inconclusive.

SMILES	NPC1 prom act	Rab9 prom act	ELG1 genotoxic	FLuc modulator	SMN2 splice up
C(=N\Nc1nc2ccccc2[nH]1)/c1ccccc1	u	u	u	10.7µM	12.6µM
CCc1ccc2oc(C(=O)Nc3nc(-c4ccc(F)cc4)ns3)c(C)c2c1	x	x	x	6.7µM	n
COc1ccc(C(=O)Nc2cnc(NC(=O)c3cccs3)cc2C)cc1	u	u	u	16.9µM	x
O=C(COC(=O)c1cc2ccccc2oc1=O)Nc1ccc(F)cc1F	2.2µM	2.5µM	u	7.6µM	x
COc1ccc(-n2nc(C(=O)NCC(=O)N3CCN(Cc4ccccc4)CC3)c3ccccc3c2=O)c(OC)c1	n	n	n	u	x
CCCCCCCCCCCCCCCCOCC(CO)OC(C)=O (stereo unspecified)	x	x	x	x	n
CN1CCN(c2ccc(-c3ccc4ccccc4n3)cc2)CC1	n	n	n	0.12µM	n
N=c1n(CC(=O)c2ccc(Br)s2)c2ccccc2n1Cc1ccccc1	n	n	n	n	x
COc1cc(/C=N\NC(C)=O)ccc1OC/C=C/c1ccccc1	n	n	n	n	x
COC(=O)C1CCN(C(=O)/C=C/c2ccccc2)CC1	1.4µM	1µM	n	u	14µM
CNC(=S)Nc1cccc(C(=O)O)c1	n	n	n	n	n
COc1ccc(-c2coc3cc(O)ccc3c2=O)cc1	x	x	x	x	11µM
Cc1ccc(-c2cc3nc(C)cc(C)n3n2)cc1	3.55µM	1.78µM	5.17µM	2.69µM	12.6µM
Cc1ccc2nc(-c3sc4nc(C)cc(C)c4c3N)[nH]c2c1	n	u	u	0.34µM	2.5µM
O=C(NCc1cccc(Cl)c1)c1ccc2c(c1)OCCO2	n	n	n	u	x
CCCC[C@]12Cc3c(ccc4ccccc34)C(O1)C1=C(O2)C(=O)c2ccccc2C1=O	n[1.84 µM]	n[1.84 µM]	x	n[11.5 µM]	x
COc1ccc(-n2cnc3cc(NS(=O)(=O)c4ccc(C)cc4)ccc32)cc1	n	n	n	n	n
COC(=O)C(=C/C=C/N1CCOCC1)C(=O)OC	n	n	n	n	x
O=C(Nc1nc(-c2ccc(F)cc2)cs1)C1CCCO1 (stereo unspecified)	n	n	n	12µM	n
O=C(Nc1nc(-c2ccc(F)c(F)c2)cs1)Nc1ccc(F)cc1F	n	n	u	n	x
COc1ccc2oc(=O)c(C(=O)OCc3ccccc3)cc2c1	n	n	n	n	x
CC(=O)Nc1cccc(OCCCNC(=O)c2ccc(C(C)(C)C)cc2)c1	n	n	n	19µM	x
COc1ccc2nc(-n3c(C)ccc3C)sc2c1	n	n	n	n[2.3 µM]	n
CC(=O)Nc1nonc1-c1nnc(SCC(=O)Nc2cccc(C)c2C)n1-c1ccccc1	x	x	x	n	x
CC1CN(C(=O)Nc2ccc(C(=O)NCc3ccccc3F)cc2)c2ccccc2S1 (stereo unspecified)	x	x	x	n	u
SMILES	NPC1 prom act	Rab9 prom act	ELG1 genotoxic	FLuc modulator	SMN2 splice up
COc1ccc(NC(=O)Cc2nnc(SCC(=O)Nc3ccccc3)n2C)cc1	n	n	n	17µM	x
Cn1c(C(=O)Nc2ccc3c(c2)OCCO3)cc2sccc21	1.3µM	1.1µM	2.1µM	1.1µM	7.1µM
COC(=O)Cc1c(C)nc2nc(-c3ccc(C)cc3)[nH]n2c1=O	n	n	u	8.49µM	n
COc1ccc2oc(C(=O)OCC(=O)Nc3cccc(S(=O)(=O)N4CCOCC4)c3)c(C)c2c1	n	n	n	u	x
COc1ccc2nc(N(Cc3ccccc3)C(=O)CCNC(C)=O)sc2c1	u	u	u	19µM	x
Cc1ccc(/C=C2/SC(=O)NC2=S)o1	n	n	n	26.9µM	n
O=C(c1cc(COc2ccc(F)cc2Cl)on1)N1CCSCC1	2.82µM	3.98µM	u	10.7µM	x
CC1=NN(C(N)=S)C(=O)C1N=Nc1ccc(F)cc1 (stereo unspecified)	2.5µM	3.5µM	23µM	11µM	x
Cc1oc(-c2ccc3c(c2)OCCO3)cc1C(=O)O	n	n	n	2.4µM	n
O=c1n(Cc2ccccc2Cl)nc2n1-c1ccccc1SC2	u	3.55µM	u	23.9µM	x
O=C(CSc1ncnc2c1cnn2-c1ccccc1)NC1CCCC1	n	n	u	u	x
Cc1ccc(-c2[nH]c3ccccc3c2SCCNC(=O)c2ccc(S(=O)(=O)N(C)C)cc2)cc1	x	x	x	n	n
CC(=O)c1c(C)[nH]c(C(=O)Nc2ccc(C)c(C)c2)c1C	u	1.4µM	10µM	11µM	x
Cc1cccc(-c2ccc(C=Nc3c(C)n(C)n(-c4ccccc4)c3=O)o2)c1	n	n	n	24µM	n
CC(C)(C)NC(=O)CN(C(=O)CCC(=O)Nc1nccs1)c1ccc2c(c1)OCCO2	n	n	n	n	x
Fc1ccc(-c2nc3c(Cl)cc(C(F)(F)F)cn3c2Cl)cc1	n	n	16.4µM	u	17.8µM
O=C(N/N=C/C=C\c1ccccc1)c1cnccn1	n	n	n	u	n
Cc1ccc(NC(=S)NC(=O)C2CCCC2)cc1C	3.2µM	2.5µM	u	11µM	x
Cc1ccc(-n2c(=O)c3oc4ccccc4c3n(Cc3cccc(F)c3)c2=O)cc1C	x	x	x	n	x
